# Results published in the supplement of paper PMC11417369.
# ± gives the standard deviation of the averaged measurements. The full ranking holds about 25,000 sequences; the median of “ln(normalized median fluorescence intensity)” is about 10, and the highest 2% start at about 12. The full list was thinned out, with the highest values kept by preference.
# System: PfAP2-G AP2 domain (GST-tagged)
# Test: gcPBM binding intensity (ln(normalized median fluorescence intensity)); higher = stronger DNA binding
# In short: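 Binding intensity is defined as the maximum Masliner-normalised natural-log median intensity across replicate spots for either probe orientation. It was measured on an Agilent 4 × 180k array of primer-extended double-stranded 36-bp intergenic genomic probes and negative controls, to which GST-tagged P. falciparum DNA-binding domains made in E. coli were applied for 1 h in 1× PBS with 1% milk, 0.2 mg/ml BSA, 0.5% salmon testes DNA and 0.03% Triton X-100. Detection was by Alexa488 anti-GST antibody and scanning at 488 nm.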
row,Sequence,gcPBM binding intensity (ln)
1,AAAAAAAAAAAAAACACACAGAAATATATATATATT [CACACA_site832],9.82 ± 0.33
2,ATGTACATTTTTTTCACACATACATTAATTTATGAG [CACACA_site5801],11.3 ± 0.87
3,TATATATATATATATAGTACATATTAATTAATTTAT [XGTACX_site8198],10.8 ± 0.63
4,ATAGAACAGAAAAGGCGTACAATAATATGTAAACAA [XGTACX_site2828],11.8 ± 1.1
5,ATTTTAGAATTTAATACACACAAAAAAAAAAAATTA [CACACA_site3704],10 ± 0.33
6,TAAATTAAGAATTTTACACACATTAAATAAAAAAAA [CACACA_site3638],9.805 ± 0.078
7,TTATACGAAGTACGTACACACACTTATATGTTACTA [CACACA_site4019],11.6 ± 0.94
8,TATATATATATAATGTGTACATACTAAATAGAGGAC [XGTACX_site4153],11.7 ± 1.1
9,AGAAAATATACAAAACGTACTTATATATTATATCTA [XGTACX_site3104],10.9 ± 0.69
10,TGAAAAGAAAACACATGTACAAATATATAAATATAA [XGTACX_site6098],10.8 ± 0.35
11,GAATAATATGGACATACACACATATACATACATATA [CACACA_site2114],10.9 ± 0.51
12,AAAAATGTATGTATGGTGCAGTATTCATATCATTTT [GTGCAC_site9458],10.03 ± 0.021
13,TACACCCACCCACATACACACACATACACATATATA [CACACA_site8503],10.3 ± 0.35
14,ATAATACAATTTATAACACACACACTATAATACATA [CACACA_site8338],10.025 ± 0.007
15,TAATATGAAAAGTGTACACACGCACAGACAAAAAAA [CACACA_site5594],11.6 ± 0.95
16,TGTTGTATTTTTACAACACACATTTAATCCATTTAA [CACACA_site1507],10 ± 0.27
17,AAAAAAATAAAACACATACATATATGTATATATATA [GTGCAC_negctrl_site390],9.77 ± 0.2
18,AACAGACATAGACACACACACATATATTTATTTATA [CACACA_site7571],10.11 ± 0.085
19,AAATGTTAATAAAGGTGTACACAAAATAAAAAAAAT [XGTACX_site463],11.7 ± 0.71
20,CTTATACATAAATTTTGTACACACAAAAAAAAAAAA [XGTACX_site2665],11.2 ± 1.1
21,TGAATAAATAAGATACGTACACACATATACAAAATA [XGTACX_site7758],11.5 ± 0.83
22,GATATTTTTTTCGAAAGTACAAAAAAAAATATTTCC [XGTACX_site4389],11 ± 0.72
23,ATAAAATAAAAGTGTACACAAGAAAATATGTTATGT [CACACA_site6033],11.6 ± 0.79

row,Sequence,gcPBM binding intensity (ln)
1,TATTTTATATAAAGGTGTACTTATACAAAAATATAT [XGTACX_site7435],11.5 ± 0.88
2,TTGCTGTATTTATTTTGTACACATTTGGCATTATAT [XGTACX_site3408],11.2 ± 0.73
3,TTGTATATATATGGAAAAATATATATATATATATAT [GTGCAC_negctrl_site591],10.3 ± 0.83
4,AAAAAAAAAAAAACTACACACATACAAATATTTATA [CACACA_site5430],9.875 ± 0.035
5,TATATATATATGTGCACACATAATAAAAAAAAAAAT [CACACA_site3831],10.6 ± 0.69
6,TTTATACTTTCAAAATGTACATATATATATATATAT [XGTACX_site6241],11.1 ± 0.63
7,TATTTTAATTTTTGTTGTACGCAAATGTGAGGGCAT [XGTACX_site4663],11.7 ± 1.2
8,AACATATAAATGATATGTACACACATTTATATATAT [XGTACX_site7364],11.4 ± 0.53
9,AAAAAAGGTAAAAAAAGTACAAAAAAAAAATTAAAA [XGTACX_site6993],11.3 ± 0.88
10,ATTTTGTTCGAAAGGTGTACATATACAAAAATTATG [XGTACX_site957],11.7 ± 1
11,TTTTTATTTTTTAGTAGTACACACTTTTTGAACCTT [XGTACX_site1091],11.6 ± 0.97
12,AATTTTTTTTTTAGACGTACAAGAAAAAACAAAAAA [XGTACX_site4990],11.7 ± 0.75
13,AATTTTCATTTTAGAAGTACACACAAAAAATAAAAT [XGTACX_site4426],11.7 ± 1.1
14,AAGAAATAAAAAGAATGTACACAATATGTATTATAA [XGTACX_site4733],11.5 ± 0.69
15,TACACCAGTTGTGGGAGTACACAAAAAAAGGGAAAA [XGTACX_site6047],11.7 ± 1
16,TATATATAAGCGTGTACACATTCTGAGTGTTGTATA [CACACA_site4502],11.7 ± 1.1
17,TATAAACGTATAATATGTACACACACATATATACAA [XGTACX_site1686],11.3 ± 0.94
18,TAAATATTTTTTTAGACACACATATATCTATGATAT [CACACA_site1107],9.705 ± 0.049
19,TTATTAAATATGTACACACGTACATTTTATAAATGA [CACACA_site2387],11.7 ± 1.1
20,TCTTATTATAAAAGGAGTACATCAATTAGATGTTCC [XGTACX_site8465],11.6 ± 1
21,TATATATTCCTCCATAGTACAATAATAAAGATAAAA [XGTACX_site5785],10.6 ± 0.35
22,ATAATTAACAAATACACACACACACGCCCACAAAAA [CACACA_site6389],10.9 ± 0.54
23,ATAGCACATTTTTAAGCACACGTTTATTATATATAT [CACACA_site6084],10.3 ± 0.24

row,Sequence,gcPBM binding intensity (ln)
1,TTAAAAAAAAAAAGGTGTACTATAATTTAATATCAC [XGTACX_site6316],11.6 ± 1.1
2,TCGGGAGGGGGGAAGCGTACATATATAAAATTATTA [XGTACX_site4683],11.7 ± 0.76
3,ATAATAAATTCTACGCGTACAAAACCATGAACATTA [XGTACX_site7505],11.7 ± 1.1
4,GGTGTTAAAAAATACACACACAAAAAAAAAAAAAAA [CACACA_site138],9.95 ± 0.51
5,ATGGTATCTTTTAGAAGTACATCATGATAATAATTT [XGTACX_site5544],11.7 ± 0.91
6,TTTGTGTGTACGCGTGTGCACATTTTTTTTTTTTTT,11.7 ± 0.92
7,ATTGATAAATTAACTAGTACACATATAAATATATTA [XGTACX_site2325],11.3 ± 0.93
8,TATGAGAACAAACATTGTACAATAAAAAGTAGATAT [XGTACX_site920],11.2 ± 0.35
9,GTAATAATTTTTTGTAGTACACAAAAATTCATATTT [XGTACX_site2699],11.7 ± 1.1
10,ACGTATCAATTTATTGGTACACATAAATATATATAT [XGTACX_site5556],11.3 ± 0.92
11,AAAAATAAAATAAAATAAAATAAAAATAAAGAAAAA [CACACA_negctrl_site808],9.39 ± 0.16
12,TATATATATATCAAGTGTACTTGTGTTTGTAATATT [XGTACX_site8854],11.4 ± 1
13,TTTCTTACAACAACAACAAAAAAAAATAAATAAAAT [GTGCAC_negctrl_site711],9.91 ± 0.16
14,GACAAAATGATAGGGACACACAATATCAATGTTTAA [CACACA_site765],10.7 ± 0.51
15,TTTTTTTTTTTAAAATGTACACGTAATTACATATAT [XGTACX_site752],11.4 ± 0.95
16,TATATATATATATATACATGCATACATATACATACA [TGCATGCA_site897],10 ± 0.22
17,ATATGTATTAAGTGTACACATATAATGTATTTTGTT [CACACA_site4177],11.6 ± 0.92
18,AAAATTTTTCTTAAAGCATGCACAATTAAGAAGACG [TGCATGCA_site883],10.2 ± 0.13
19,AAACAACATGGACACGCACACACAAAAAAAGCATGC [CACACA_site73],11 ± 0.48
20,TTTGTGTATATATAATGTACATTATATTTTTATTAT [XGTACX_site6506],10.9 ± 0.53
21,TAATGGTGTTCATGTGGTACACTTTATAAATTGGCA [XGTACX_site729],11.7 ± 1.1
22,TCAGAGTGAAGTTATACACACATGGTTTTTTTTTTT [CACACA_site2116],9.875 ± 0.021
23,AGTAGATATAAAAGGAGTACACATATATATATAAAT [XGTACX_site4375],11.6 ± 1

row,Sequence,gcPBM binding intensity (ln)
1,ATGGAAATATATACATGTACATAAATATATATATAT [XGTACX_site8391],11.2 ± 0.61
2,AAGATAAAATTATGTAGTACAAAAAAAAATAAAAAA [XGTACX_site139],11.7 ± 0.91
3,TAAATTATAACGTGCACACATATTTAAAATGAAATG [CACACA_site2820],10.6 ± 0.45
4,TATGTGCATATAAACTCACACATTGTATATTACATG [CACACA_site6106],10.14 ± 0.035
5,CACACCACCAACAAAAGTACATACATATATATATAT [XGTACX_site5781],11.3 ± 0.82
6,AACTGTAATTTTATACGTACATAAATAATATTATAT [XGTACX_site4277],11.7 ± 0.93
7,GACATTAATTATTTGACACACGACTGGGTGGTGATT [CACACA_site306],10.09 ± 0.021
8,TTTTGGATCATTTGTTGTACATATGCAAAAAAAAAA [XGTACX_site3157],11.3 ± 0.91
9,TTCTTTAAAATATTATGTACACATTGCGAACAGTTT [XGTACX_site5418],11.7 ± 1
10,CGATATGTTCAATATTGTACTATTTATAATAATATG [XGTACX_site3051],11 ± 0.69
11,TTGTTAATATATATATGTACTTATTTATTTATTTAT [XGTACX_site2274],11.4 ± 0.93
12,AAAATAATAATAAAAAGTACATGTGTATATAATAAA [XGTACX_site754],11.3 ± 0.82
13,TATAAAAAATTATGTTGTACGTAATATAAAATTTGT [XGTACX_site7122],11.4 ± 0.86
14,TTTTATGAAAAATGGCTTATCTGTAAAGAAGTGGAG [CACACA_negctrl_site1586],10.3 ± 0.36
15,TGCTGTATATTTTTCTGTACACATTTATATATTCCA [XGTACX_site6244],11.6 ± 0.87
16,TGATGCAAGATATATACACACATATAAATATAAATA [CACACA_site7429],9.8 ± 0.042
17,TAATATTCAATTATACGTACACATATATATATATAT [XGTACX_site4245],11.8 ± 1.1
18,CATAATGTAAATAAGTGTACACATATATAATACATA [XGTACX_site3108],11.6 ± 0.9
19,ATAAATATACCAATCGGTACACATTTATACAAACAA [XGTACX_site7484],11 ± 0.64
20,AAAAAATAATTGAAGTGTACGTACAATGATTTTACT [XGTACX_site7663],11.8 ± 1.1
